# In PubChem BioAssay (EPA / NIEHS):
# The source made the active and inactive calls. Rule for the calls: active = hit-call score of the fitted dose curve at least 0.9, where 1 is the maximum; inactive = score below 0.9.
# Assays:
# [1] = read-out: Vascular cell adhesion molecule 1 (VCAM1), VCAM1 (gene 7412); assay: BSK_CASM3C_VCAM1: BioMAP Diversity Plus: CASM3C Assay for Vascular cell adhesion molecule 1 (VCAM1) Biomarker Activity (AID 2283055); details: primary human coronary artery smooth muscle cells; actives raise or lower the signal;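 note: VCAM-1 protein level quantified by ELISA on the cells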
# [2] = read-out: Collagen III, COL3A1 (gene 1281); assay: BSK_hDFCGF_CollagenIII: BioMAP Diversity Plus: hDFCGF Assay for Collagen III Biomarker Activity (AID 2283056); details: primary human foreskin fibroblasts; actives raise or lower the signal
# Procedure, shortened: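 Cells: human foreskin fibroblasts, primary. Dosing followed by 24 h incubation, then ELISA for collagen III. Both increases and decreases scored relative to DMSO.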
# [3] = read-out: Epidermal growth factor receptor (EGFR), EGFR (gene 1956); assay: BSK_hDFCGF_EGFR: BioMAP Diversity Plus: hDFCGF Assay for Epidermal growth factor receptor (EGFR) Biomarker Activity (AID 2283057); details: primary human foreskin fibroblasts; actives raise or lower the signal
# Procedure, shortened: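 hDFCGF system, primary human foreskin fibroblasts; compound 24 h; EGFR measured by ELISA; DMSO = negative control/baseline; bidirectional fitting.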
# [4] = read-out: Interleukin-8 (IL8), CXCL8 (gene 3576); assay: BSK_hDFCGF_IL8: BioMAP Diversity Plus: hDFCGF Assay for Interleukin-8 (IL8) Biomarker Activity (AID 2283058); details: primary human foreskin fibroblasts; actives raise or lower the signal
# Procedure, shortened: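 IL-8 levels from compound-treated primary human fibroblasts were read by ELISA at 24 h, with DMSO serving as baseline for bidirectional fitting.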
# [5] = BSK_hDFCGF_Proliferation: Cell Proliferation Assessment in the BioMAP Diversity Plus: hDFCGF Assay (AID 2283059); details: primary human foreskin fibroblasts;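 note: curves fitted for both rise and fall of signal versus DMSO baseline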
# Procedure, shortened: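 Steps: dose primary human dermal fibroblasts (foreskin); […] fix in 10% TCA; stain with 0.1% SRB; read 560 nm; fit gain or loss of signal against DMSO.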
# [6] = read-out: Macrophage colony-stimulating factor (MCSF), CSF1 (gene 1435); assay: BSK_hDFCGF_MCSF: BioMAP Diversity Plus: hDFCGF Assay for Macrophage colony-stimulating factor (MCSF) Biomarker Activity (AID 2283060); details: primary human foreskin fibroblasts; actives raise or lower the signal
# Procedure, shortened: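 M-CSF levels, determined by ELISA, are taken at 24 h after dosing human skin fibroblasts. Responses in either direction are fitted with DMSO serving as the baseline.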
# [7] = BSK_hDFCGF_SRB: Viability Assessment in the BioMAP Diversity Plus: hDFCGF Assay (AID 2283061); details: primary human foreskin fibroblasts;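 note: cells exposed to compound for 24 h before the read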
# Procedure, shortened: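 Cells were dosed with test chemical, cultured 24 h, fixed with 10% TCA, then stained with 0.1% SRB and read at 560 nm. The fibroblasts were human foreskin primary cells, and DMSO served as baseline.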
# [8] = read-out: TIMP metallopeptidase inhibitor 1 (TIMP1), TIMP1 (gene 7076); assay: BSK_hDFCGF_TIMP1: BioMAP Diversity Plus: hDFCGF Assay for TIMP metallopeptidase inhibitor 1 (TIMP1) Biomarker Activity (AID 2283062); details: primary human foreskin fibroblasts; actives raise or lower the signal
# Procedure, shortened: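 Fibroblasts from human foreskin are treated with test chemical and harvested at 24 h. TIMP-1 is quantified by ELISA, and gain or loss of signal is scored against DMSO.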
# [9] = read-out: Matrix Metallopeptidase 1 (MMP1), MMP1 (gene 4312); assay: BSK_hDFCGF_MMP1: BioMAP Diversity Plus: hDFCGF Assay for Matrix Metallopeptidase 1 (MMP1) Biomarker Activity (AID 2283064); details: primary human foreskin fibroblasts; actives raise or lower the signal
# Procedure, shortened: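 hDFCGF primary fibroblasts (human foreskin); chemical added; 24 h; MMP1 by ELISA; bidirectional fit vs DMSO.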
# [10] = read-out: Monokine induced gamma interferon (MIG), CXCL9 (gene 4283); assay: BSK_hDFCGF_MIG: BioMAP Diversity Plus: hDFCGF Assay for Monokine induced gamma interferon (MIG) Biomarker Activity (AID 2283063); details: primary human foreskin fibroblasts; actives raise or lower the signal
# Procedure, shortened: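 MIG signal, determined by ELISA, reflects 24 h chemical exposure of human skin primary fibroblasts. DMSO serves as negative control and baseline.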
compound,measurement,setting,value
Cc1ccc(S(=O)(=O)O)cc1C,outcome,[1],inactive
same,outcome,[2],inactive
same,outcome,[3],inactive
same,outcome,[4],inactive
same,outcome,[5],inactive
same,outcome,[6],inactive
same,outcome,[7],inactive
same,outcome,[8],inactive
same,outcome,[9],inactive
CC(C)=CCCC(C)CCO (centres undefined),outcome,[1],inactive
same,outcome,[2],inactive
same,outcome,[3],inactive
same,outcome,[4],inactive
same,AC50,[5],26.4 µM (active)
same,outcome,[6],inactive
same,outcome,[7],inactive
same,outcome,[8],inactive
same,outcome,[9],inactive
O=C1CCC(N2C(=O)c3ccccc3C2=O)C(=O)N1 (centres undefined),outcome,[1],inactive
same,outcome,[2],inactive
same,outcome,[3],inactive
same,outcome,[4],inactive
same,outcome,[5],inactive
same,outcome,[6],inactive
same,outcome,[7],inactive
same,outcome,[8],inactive
same,outcome,[9],inactive
CC(=O)c1ccc2c(c1)[C@H](NC(=O)c1ccc(F)cc1)[C@@H](O)C(C)(C)O2,outcome,[1],inactive
same,outcome,[2],inactive
same,outcome,[3],inactive
same,outcome,[4],inactive
same,outcome,[5],inactive
same,outcome,[6],inactive
same,outcome,[7],inactive
same,outcome,[8],inactive
same,outcome,[9],inactive
CC(C)CC(C)(O)C#CC(C)(O)CC(C)C (centres undefined),outcome,[1],inactive
same,outcome,[2],inactive
same,outcome,[3],inactive
same,outcome,[4],inactive
same,outcome,[5],inactive
same,outcome,[6],inactive
same,outcome,[8],inactive
same,outcome,[10],inactive
same,outcome,[9],inactive
CCc1cc(SCc2sc(-c3ccc(C(F)(F)F)cc3)nc2CN2CCN(c3ccc(OC)cc3)CC2)ccc1OCC(=O)O,AC50,[1],33 µM (active)
same,AC50,[2],3.97 µM (active)
same,AC50,[3],1.94 µM (active)
same,AC50,[4],5.15 µM (active)
same,AC50,[5],1.68 µM (active)
same,AC50,[6],3.28 µM (active)
same,AC50,[8],2.53 µM (active)
same,AC50,[10],3.38 µM (active)
same,AC50,[9],1.8 µM (active)
COc1ccc(-n2nc(C(F)F)cc2-c2ccc(S(C)=O)cc2)cc1 (centres undefined),outcome,[1],inactive
same,outcome,[2],inactive
same,outcome,[3],inactive
same,outcome,[4],inactive
same,outcome,[5],inactive
same,outcome,[6],inactive
same,outcome,[7],inactive
same,outcome,[8],inactive
same,outcome,[9],inactive
Cc1ccc(N)cc1O,outcome,[1],inactive
same,outcome,[2],inactive
same,outcome,[3],inactive
same,outcome,[4],inactive
same,AC50,[5],23.9 µM (active)
same,outcome,[6],inactive
same,outcome,[7],inactive
same,outcome,[8],inactive
same,outcome,[9],inactive
C[C@](N)(Cc1ccc(O)c(O)c1)C(=O)O,outcome,[1],inactive
same,outcome,[2],inactive
same,outcome,[3],inactive
same,outcome,[4],inactive
same,AC50,[5],12.5 µM (active)
same,AC50,[6],26.6 µM (active)
same,outcome,[7],inactive
same,outcome,[8],inactive
same,outcome,[9],inactive
CCCCCCCCCCCCCCCO,outcome,[1],inactive
same,outcome,[2],inactive
same,outcome,[3],inactive
same,outcome,[4],inactive
same,AC50,[5],20 µM (active)
same,outcome,[6],inactive
same,outcome,[8],inactive
same,outcome,[9],inactive
